Sampled rows, rich in hits. Any-hit rate of the full collection: about 7.3%.
Luc counter: counter-screen: inhibitors of Kinase-Glo firefly luciferase; Kinase-Glo luciferase, ATP luminescence, 8 min; Potency, µM (titrated, usually from 38.3 µM), for the others: at the highest dose activity change, negative = inhibition, most hits filed as inhibitors; 200,000 tested, 0.28% active; further: on the % scale 0 is the no-effect control and ±100 the full control effect; nearly all actives have a fitted effect of over 60% in size
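Light output from Kinase-Glo luciferase with luciferin and 10 uM ATP in 50 mM imidazole pH 7.2, KCl, MgCl2, Tween 20, BSA; compound pin-delivered, 8-min ambient incubation, then luminescence read.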
SMN2 splice up: enhancers of SMN2 splice variant expression; HEK293 SMN2-luciferase splicing reporter, luminescence, 30-36 h; Potency, µM (doses to about 46.1 µM), for the others: at the top dose activity change, positive = activation, most hits filed as activators; 210,000 tested, 2.8% active; AID 1458; further: % of control where 0% means no effect; nearly all actives have a fitted effect of over 55% in size
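qHTS luciferase splicing reporter: luminescence rises when SMN2 exon 7 is included in transfected HEK293 cells. Compound exposure lasted 30-36 h at 37C, with 4.5 mM final sodium butyrate as control, followed by a ONE-Glo read.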
NPC1 promoter act: NPC1 promoter activation | Huh7 NPC1 promoter luciferase reporter, 24 h | Potency, µM (doses to about 9.22 µM), for inactives: top-dose activation, most hits filed as activators | 320,000 tested, 2.4% active | AID 485313; further: % of control where 0% means no effect; nearly all actives have a fitted effect of over 60% in size
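Huh7 reporter cells (NPC1 promoter driving luciferase) are dosed with compound for 24 h at 37 °C, 5% CO2; luciferase detection reagent is then added and luminescence measured after 10 min at ambient temperature.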
FLuc modulator: counter-screen for miR-21 project: firefly luciferase inhibitors or activators | AID 588342 | 360,000 tested, 6.9% active | Potency, µM (series often up to 57.5 µM), for the others: top-dose activity change, negative = inhibition, hits mostly inhibitors | purified FLuc, Km substrates, luminescence inhibition;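 further: plate controls were vehicle for no effect and reference inhibitor for full effect; nearly all actives have a fitted effect of over 55% in size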
Target sequence (P08659 whole entry, looked up): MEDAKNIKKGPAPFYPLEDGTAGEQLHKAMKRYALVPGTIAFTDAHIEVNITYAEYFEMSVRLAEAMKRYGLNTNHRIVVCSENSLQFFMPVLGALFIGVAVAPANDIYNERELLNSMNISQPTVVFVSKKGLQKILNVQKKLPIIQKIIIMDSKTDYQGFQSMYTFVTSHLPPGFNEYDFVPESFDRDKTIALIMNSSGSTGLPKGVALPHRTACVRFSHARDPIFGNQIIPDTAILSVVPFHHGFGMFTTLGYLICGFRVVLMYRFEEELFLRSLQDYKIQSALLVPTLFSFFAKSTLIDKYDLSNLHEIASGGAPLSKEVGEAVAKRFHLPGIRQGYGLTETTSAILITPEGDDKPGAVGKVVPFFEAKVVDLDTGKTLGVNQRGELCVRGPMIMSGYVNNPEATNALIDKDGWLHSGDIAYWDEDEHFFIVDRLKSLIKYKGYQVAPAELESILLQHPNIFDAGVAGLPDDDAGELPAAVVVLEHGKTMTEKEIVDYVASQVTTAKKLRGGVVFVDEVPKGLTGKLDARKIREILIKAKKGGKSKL
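Biochemical qHTS of compounds, final roughly 60 µM downward over six points, against 10 nM purified firefly luciferase using Km concentrations of substrates (10 uM D-luciferin, 10 uM ATP) in Tris acetate pH 7.5 buffer; luminescence output.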
Rab9 promoter act: Rab9 promoter activation. Huh7 Rab9 promoter-luciferase reporter, luminescence, 24 h. Potency, µM (top dose mostly 9.22 µM), for inactives: top-dose activation, negative = inhibition, hits mostly activators. 320,000 tested, 2.8% active. AID 485297; further: % of control where 0% means no effect; nearly all actives have a fitted effect of over 60% in size
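Huh7 cells stably carrying a Rab9 promoter-luciferase reporter, 1500 cells per well in OP-MEM I with 10% FBS, treated with compound 24 hours at 37C. Luciferase activity read by luminescence after 10 minutes with Amplite reagent.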
The depositor's hits bear a star; u = inconclusive; x = no result shown; [ ] = dose if it differs, or a comment. The call rests on the fitted dose curve; in most records, active means well fitted curve in the direction sought with a large enough effect; inconclusive means small, poorly fitted or top-dose-only effect, or another doubt; inactive means no such curve, though single readings can be large; an effect the other way counts as inactive or inconclusive. Potency means the concentration at half of the fitted maximal effect.

SMILES | Luc counter | SMN2 splice up | NPC1 promoter act | FLuc modulator | Rab9 promoter act
CN(C(=O)CSc1nc2ccccc2n1Cc1cccc(C(F)(F)F)c1)c1ccccc1 | x | x | x | -8.4% | x
CC(=O)Nc1sc(N/N=C\c2ccccc2)nc1-c1cccs1 | -7.4% | -49.4% | 3.3% | 19µM* | 5.6%
CCc1c(C)sc(NC(=O)c2ccoc2C)c1C(N)=O | x | x | 19.6% | 10.7µM* | 20.2%
C/C(=N\NC(=O)c1ccccc1)c1ccccc1Br | -4.9% | u | u | 15.1µM* | u
CC(=O)Nc1ccc(NS(=O)(=O)c2c(C)nc3sccn3c2=O)cc1 | x | x | x | -0.3% | x
O/N=C/c1ccccc1OCc1ccc(Cl)cc1 | -0.4% | -5.6% | u | 16.9µM* | u
CCc1nnc(NC(=O)CSc2ccc(-c3nc4ccc(C)cc4[nH]3)cn2)s1 | x | x | 2.82µM* | 1.69µM* | 3.16µM*
COc1ccc(C)cc1NC(=O)CSc1nc(=O)n(Cc2ccncc2)c2c1CCC2 | x | x | x | -6.6% | x
O=C(O)c1cccc(-c2nc(-c3ccccc3C(F)(F)F)no2)c1 | x | x | x | 0.169µM* | x
O=C(O)c1ccc(Nc2ncnc3scc(-c4ccccc4)c23)cc1 | -1.4% | x | -4.3% | -18.3% | -1.9%
CC1CCc2nc3ncn(Cc4ccccc4C#N)c(=O)c3cc2C1 (stereo not drawn) | x | x | x | -12.5% | x
CC(=O)c1cccc(NC(=O)c2sc(-n3nc(C)c(Cc4ccccc4)c3C)nc2C)c1 | x | x | x | 4.4% | x
Cc1ccccc1Cn1c(C)c(CNCc2ccccc2)c(C(=O)O)c1C | x | 5.9% | x | -11.6% | x
CCOc1ccc(NC(=O)c2nnn(CC(=O)Nc3ccccc3OC)c2N)cc1 | -2.1% | -1.3% | 18.0% | 2.69µM* | 19.3%
COc1ccc(/C=C2\CCc3ccccc3C2=O)cc1CN1CCOCC1 | x | x | 1.8% | 7.57µM* | -1.2%
Cc1ccc(Cl)cc1NC(=O)CN1C=NS(=O)(=O)c2ccccc21 | x | x | x | -5.7% | x
COc1ccccc1NC(=O)CC1Sc2ccc(C(F)(F)F)cc2NC1=O (stereo not drawn) | x | u | x | -0.3% | x
COC(=O)c1ccc(COC(=O)c2ccccc2OC)cc1 | -2.4% | 10.3% | 11.9% | 19µM* | 24.7%
CCOc1ccc(OCc2ccc(C(=O)N3N=C(C(F)F)CC3(O)C(F)F)o2)cc1 (stereo not drawn) | -5.9% | u | 27.6% | -0.9% | 3.98µM*
Nc1nc(-c2ccccc2)cn1/N=C/c1ccccc1 | x | x | -8.9% | 15.1µM* | 0.5%
CCCCOc1ccc(-c2nc(SCC(N)=O)n[nH]2)cc1 | -1.0% | 9.6% | u | 10.7µM* | 25.5%
COc1ccc(-c2cnc(C)o2)cc1S(=O)(=O)Nc1ccc(OC(F)(F)F)cc1 | x | x | x | -1.7% | x
CSc1nc2sc(-c3ccccc3)cc2c(=O)n1N | u | 2.82µM* | 1.26µM* | u | 0.631µM*
O=C(Nc1ccc(Cl)cn1)c1cc2ccccc2o1 | -8.8% | 7.94µM* | 3.55µM* | 1.9µM* | 1.78µM*
Cc1ccc(/C=C/C(=O)NCc2cccs2)o1 | 2.5% | 13.2% | 7.5% | u | 16.3%
COc1ccc2nc(N(Cc3cccnc3)C(=O)c3ccco3)sc2c1 | x | x | x | 16.9µM* | x
Cc1cc(OCc2cc(C(=O)N(C)CC3CCOCC3)no2)cc(C)c1Cl | x | x | 27.0% | u | 19.9%
CNC(=O)C(=O)Nc1nc(C23CC4CC(CC(C4)C2)C3)cs1 | 4.8% | x | u | -19.1% | 3.16µM*
CN(C(=O)c1cccc(NC(=O)Cc2ccccc2)c1)c1ccccc1 | x | x | 1.8% | -2.8% | 7.0%
CCOc1ccc(Nc2c(S(=O)(=O)c3ccc(C)cc3)cnc3cc(OC)c(OC)cc23)cc1 | x | -9.2% | x | -13.6% | x

Screening data from PubChem BioAssay.
